Measurements as given in PubChem BioAssay AID652264 (National Center for Advancing Translational Sciences (NCATS), 2013).
The source made the active and inactive calls.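 The calls were made as follows: active = compounds blocking cell cycle progression with a potency of 5000 nM or lower; inconclusive = potency above 5000 nM but under 10000 nM; inactive = the rest.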

Test: qHTS for Inhibitors of Ubiquitin-specific Protease USP2a Using CHOP2 as the Reporter: Cell Cycle
Settings: HCT116 cell cycle arrest, propidium iodide DNA content, 16 h
Excerpt: Homeostasis of cellular proteins is maintained through a combination of synthesis and degradation. The pathway that accounts for the majority of protein degradation is the ubiquitin-proteasomal pathway. Ubiquitin (Ub) is highly conserved in all cells and the generation of a multi-Ub chain typically targets proteins for degradation by the proteasome. However, ubiquitination is highly reversible and dynamic. Deubiquitination, the reverse process, is catalyzed through the action of enzymes referred to as isopeptidases or deubiquitinating enzymes (DUBs). This group of enzymes is collectively responsible for maintaining adequate pools of free ubiquitin and regulating the ubiquitination status of cellular proteins. The class of DUBs referred to as the ubiquitin-specific proteases (USP) family functions endoproteolytically to cleave Ub chains from a wide range of protein substrates. […] Cells in G2 have twice the fluorescence as cells in G1, and the Acumen allows the cells to be binned by their individual fluorescence properties. Therefore, in the presence of an active USP2 inhibitor the fluorescence of a cell would be lower since it would not progress from G1 to S and then G2. […]
HCT116 cells at 600 cells/well were plated in 96-well plates and allowed to adhere overnight (37C, […]). […] Intensity of the DNA stain per cell was quantified using the Acumen plate reader. […]

Structure (SMILES) | Potency
Cc1ccc(S(=O)(=O)Nc2cc(C(F)(F)F)ccc2C(=O)Nc2nc(-c3ccccc3)cs2)cc1 | 2000 nM (active)
